Experimental data as given in the supplement of paper PMC6555819.

Key:
Assay in all cases: PBM binding z-score (relative to random genomic background probes); higher = stronger binding; sequences stand for … in GC…GCGATTGACAGCGTAGAATGAAGG
[1] = test system: FXR:RXRa (NR concentration 270 nM, RXRa partner concentration 90 nM)
Summary of the method: (§1)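 Antibodies against each partner of ligand-free nuclear receptor dimers (one per run) detected binding on custom Agilent 4×180K protein-binding microarrays after 1 h incubation. The double-stranded probes had 34-nt variable regions carrying direct-repeat seeds, single-nucleotide variants, half-site ablations and random human genomic background sequences. Binding z-scores, from regression-normalized fluorescence, use the random background probes as reference.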

[2] = test system: LXRa:RXRa (NR concentration 270 nM, RXRa partner concentration 90 nM)
Summary of the method: as §1

[3] = test system: LXRa homodimer (NR concentration 270 nM)
Summary of the method: as §1

[4] = test system: LXRb:RXRa (NR concentration 270 nM, RXRa partner concentration 90 nM)
Summary of the method: as §1

[5] = test system: LXRb homodimer (NR concentration 270 nM)
Summary of the method: as §1

[6] = test system: PPARa:RXRa (NR concentration 270 nM, RXRa partner concentration 90 nM)
Summary of the method: as §1

[7] = test system: PPARg:RXRa (NR concentration 180 nM, RXRa partner concentration 90 nM)
Summary of the method: as §1

[8] = test system: PPARg:RXRa 270nM:90nM, anti-RXR (NR concentration 270 nM, RXRa partner concentration 90 nM)
Summary of the method: as §1

[9] = test system: PPARg:RXRa 30nM:10nM, anti-RXR (NR concentration 30 nM, RXRa partner concentration 10 nM)
Summary of the method: as §1

[10] = test system: PPARg:RXRa 90nM:30nM, anti-RXR (NR concentration 90 nM, RXRa partner concentration 30 nM)
Summary of the method: as §1

[11] = test system: PPARg:RXRa DBDmut IVT, anti-RXR (DBD mutation: RXRa K156A/R161A, NR concentration 270 nM, RXRa partner concentration 90 nM)
Summary of the method: as §1

[12] = test system: PPARg:RXRa IVT, anti-PPARg (NR concentration 270 nM, RXRa partner concentration 90 nM)
Summary of the method: as §1

[13] = test system: PPARg DBDmut:RXRa IVT, anti-PPARg (DBD mutation: PPARg1 K132A/R137A, NR concentration 270 nM, RXRa partner concentration 90 nM)
Summary of the method: as §1

[14] = test system: PPARg DBDmut IVT, anti-PPARg (DBD mutation: PPARg1 K132A/R137A, NR concentration 270 nM)
Summary of the method: as §1

[15] = test system: PPARg homodimer (NR concentration 180 nM)
Summary of the method: as §1

[16] = test system: PXR:RXRa (NR concentration 270 nM, RXRa partner concentration 90 nM)
Summary of the method: as §1

[17] = test system: PXR homodimer (NR concentration 270 nM)
Summary of the method: as §1

[18] = test system: RARa:RXR (NR concentration 270 nM, RXRa partner concentration 90 nM)
Summary of the method: as §1

[19] = test system: RARa homodimer (NR concentration 270 nM)
Summary of the method: as §1

[20] = test system: RARb:RXRa (NR concentration 270 nM, RXRa partner concentration 90 nM)
Summary of the method: as §1

Sequence | PBM binding z-score [1] | PBM binding z-score [2] | PBM binding z-score [3] | PBM binding z-score [4] | PBM binding z-score [5] | PBM binding z-score [6] | PBM binding z-score [7] | PBM binding z-score [8] | PBM binding z-score [9] | PBM binding z-score [10] | PBM binding z-score [11] | PBM binding z-score [12] | PBM binding z-score [13] | PBM binding z-score [14] | PBM binding z-score [15] | PBM binding z-score [16] | PBM binding z-score [17] | PBM binding z-score [18] | PBM binding z-score [19] | PBM binding z-score [20]
ATCTCTAGGTAAAGATAGATCAGTGAATGCAAAT | 0.447 | 0.581 | 0.166 | 0.000708 | 0.387 | 0.00369 | 0.763 | 0.278 | 0.36 | 0.457 | 1.89 | 1.61 | 0.429 | 1.24 | -0.283 | -0.396 | 0.0363 | -0.0575 | 1.14 | -0.27
CCTACTGGGCCATCAGGTCATGGATATCAACGTT | 1.24 | 1.22 | 0.743 | 1.49 | -0.453 | 3.14 | 3.59 | 4.15 | 1.85 | 3.37 | 4.54 | 5.33 | 1.99 | 0.266 | 1.85 | 1.58 | 0.00422 | 2.45 | -0.165 | 2.31
ATATCTAGGTAAGACTCAGTTCAGTGAAGAACGC | 0.211 | 0.372 | 0.425 | 0.221 | 0.484 | 1.35 | 1.55 | 1.27 | 0.124 | 0.928 | 5.77 | 4.56 | 2.06 | 1.25 | 0.747 | 0.999 | 1.25 | 0.287 | 1.13 | 0.401
ATATGTAGGTTAGCTGGGTTCATTCAGACTAGGC | 1.75 | 4.53 | 2.19 | 2.2 | 0.361 | 3.76 | 4.18 | 3.74 | 1.75 | 2.89 | 6.03 | 6.16 | 1.92 | 2.15 | 2.07 | 6.34 | 7.23 | 2.56 | 1.06 | 1.35
ATCTCTAGGAAAAGATAGTTCAGTGAATGCAAAT | 0.351 | 0.417 | 0.457 | 0.247 | 0.273 | -0.0453 | 0.305 | -0.0709 | 0.0801 | -0.0493 | -0.409 | -0.0598 | 0.523 | 0.248 | -0.459 | 0.432 | 0.918 | -0.0188 | 1.07 | 0.49
CCTCCAAGGTCAGAGAGGTCAGTGAATGCCGAGT | 5.62 | 5.09 | 2.77 | 4.43 | 0.381 | 4.71 | 3.2 | 4.06 | 1 | 2.54 | 2.56 | 2.91 | -0.128 | -1.11 | 3.5 | 5.94 | 10.8 | 4.82 | 0.862 | 5.18
CGAACTAGGTCCTCCAGGACAGTGAATACATTGA | -0.16 | -0.319 | -0.274 | -0.492 | -0.593 | 0.0563 | 0.755 | 0.537 | -0.117 | 0.278 | 3.46 | 2.42 | 0.246 | -0.00333 | -0.188 | -0.555 | -0.316 | -0.262 | -0.913 | -0.0568
